PrPC surface inh: inhibitors of human cell surface prion protein PrPC, primary screen, cell-based, TR-FRET; Major prion protein (Homo sapiens), P04156; TR-FRET read-out; AID 720596, 2013; 370,000 compounds, 0.43% hits; inhibition, % at 13.8 µM; in the data active = inhibition above about 24%; note: 0% = median of the test wells and 100% = reference compound wells
PrP 5UTR inh: inhibition of PrP 5' UTR reporter expression; cell-based PrP 5' UTR mRNA reporter, plate reader; inhibition, % (concentration not given with the values); 340,000 compounds, 0.35% hits; in the data active = inhibition above about 52%; note: 0 = median of the neutral control wells
BJeLR viability: MLPCN primary cell-based screen for lethality selective to Ras in HRASV12 cells; inhibition, % (concentration not given with the values); BJeLR (HRASV12) viability, CellTiter-Glo ATP luminescence, 48 h; AID 1554, 2009; 300,000 compounds, 0.17% hits; in the data active = inhibition above about 50%
PfHsp40 yeast: rescue of yeast from PfHsp40 toxicity, primary screen, S. cerevisiae, ATP luminescence; S. cerevisiae expressing PfHsp40, growth rescue; growth rescue, % at 12.5 µM; 340,000 compounds, 0.68% hits; AID 504582, 2011; in the data active = growth rescue above about 28%, passing the limit was not always enough;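 note: yeast W303a lacking pdr1 and pdr3 grown in galactose medium; growth measured after three days at 30 °C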
PriA SSB inh: inhibitors of Klebsiella pneumoniae PriA binding to SSB C-terminal tail, primary screen, biochemical, AlphaScreen. 430,000 compounds, 0.6% hits. AlphaScreen SSBct-PriA binding, biotinylated peptide. AID 1272365, 2023. inhibition, % at 33 µM. PriA–SSB C-terminal tail interaction (Klebsiella pneumoniae); in the data active = inhibition mostly above about 37%, no sharp cut-off; inactive = mostly below about 20%;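 note: plate controls were negative control peptide for no effect and reference peptide for full effect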
Y pestis TopoI: Yersinia pestis topoisomerase I inhibitors, primary screen, biochemical, cleavage product accumulation, plate reader, single point | DNA topoisomerase I (Yersinia pestis CO92) | Y. pestis Topo-I cleavage product accumulation | activity, % at 10 µM | 360,000 compounds, 0.064% hits | AID 504884, 2011; in the data active = activity above about 50%, passing the limit was not always enough
PrP 5UTR single: prion 5' UTR mRNA inhibition, cherry-pick retest | shares compounds with PrP 5UTR inh | cell-based prion protein 5' UTR reporter, plate reader | 1,100 compounds, 48% hits | inhibition, % at 2.5 µM; in the data active = inhibition above about 54%
Active calls of the source: *; i = inactive; u = inconclusive; x = no result given. Sampled rows, rich in hits. Any-hit rate of the full collection: about 1.7%.

SMILES	PrPC surface inh	PrP 5UTR inh	BJeLR viability	PfHsp40 yeast	PriA SSB inh	Y pestis TopoI	PrP 5UTR single
O=C(CN1CCC(c2nc3ccccc3[nH]2)CC1)N1CCOCC1	x	x	x	x	-12	x	x
CN(C)c1ccc2c(c1)C(=NO)c1ccccc1-2	x	68*	x	7	53*	-20	-73
CC(=O)c1c(C)[nH]c(C(=O)COC(=O)CCCOc2ccccc2)c1C	-6	58*	0	0	-13	-1	u
Cc1cc(C(F)(F)F)c(C#N)c(SCC(=O)Nc2nc3ccccc3s2)n1	1	-40	-4	1	-19	1	x
O=C1/C(=C/c2ccc(F)cc2)Oc2c1ccc1c2CN(C[C@H]2CCCO2)CO1	x	x	x	x	-5	x	x
CCOC(=O)c1c(NC(=O)CSc2nnc(CNc3ccc(F)cc3)o2)sc(C(C)=O)c1C	12	-28	-9	2	12	1	x
CCOC(=O)c1sc(=NC(=O)c2coc3ccccc3c2=O)n(C)c1C	x	x	x	x	0	x	x
Cc1ccc(C2(c3ccccc3)NC(=O)N(CC(=O)NCc3ccccc3)C2=O)cc1C (stereo not given)	16	80*	x	0	-4	22	-4
COc1ccc(N2CC(O)=C(c3nc4ccccc4s3)C2=N)cc1	21	-26	2	0	-11	-4	x
Cc1ccc(NC(=S)Nc2cccc3cnccc23)cc1	3	-27	1	-2	10	-2	x
COc1ccc(C(=O)N/C(=C\c2ccc3c(c2)OCO3)C(=O)N2CCOCC2)cc1	0	77*	1	0	0	-1	u
COc1ccccc1-c1nnc2sc(-c3cc4ccccc4o3)nn12	-1	54*	21	0	-12	22	64*
CC[n+]1c(/C=C/c2ccccc2OC)sc2ccccc21	x	x	x	x	4	x	x
CC(C)(C)C(=O)Nc1ccc(NC(=O)c2ccco2)nc1	-10	88*	-6	-1	12	8	94*
CCOCC(=O)NCCCn1ccnc1-c1ccccc1	x	x	x	x	-11	x	x
C=CCc1ccc(OCC(O)CN2CCC(CN3C(=O)c4cccc5cccc(c45)C3=O)CC2)c(OC)c1 (stereo not given)	x	x	x	x	4	x	x
CCc1ccc(-c2cn3nc(C)c(C)nc3n2)cc1	-27	85*	17	-2	5	8	36
CCOC(=O)c1ccc(CNC(=O)CCC(=O)O)cc1	1	67*	-2	-1	-8	-3	-2
Cc1cn2c3c(=O)n(Cc4c(F)cccc4Cl)c(=O)n(C)c3nc2n1CCOCCO	x	x	x	x	-24	x	x
CC(C)Sc1ccc(CC(=O)NCCSC2CCOCC2)cc1	x	x	x	x	-5	x	x
COc1cc(C(=O)N2CCN(c3cc(Cl)ccc3Cl)CC2)cc(OC)c1OC	2	56*	33	-2	-11	u	88*
CCCn1c(C)cc(C(=O)CN2C(=O)c3ccccc3S2(=O)=O)c1C	3	x	x	x	x	13	x
O=C1C(Nc2ccccc2)=C(N2CCCCC2)C(=O)c2ccccc21	-16	-17	5	0	-16	-12	x
CCCc1cc(-n2ccnc2)n2c(nc3ccccc32)c1C#N	-5	-13	1	-2	-13	-9	x
COc1cc(OC)c2c(-c3cccc(-c4ccc(C(C)=O)cc4)c3)cc(=O)oc2c1	x	64*	x	-1	-7	1	93*
SMILES	PrPC surface inh	PrP 5UTR inh	BJeLR viability	PfHsp40 yeast	PriA SSB inh	Y pestis TopoI	PrP 5UTR single
Cc1ccc(C(=O)O/N=C(\N)c2ccccn2)cc1	-8	87*	3	-5	i	8	94*
COC(=O)c1ccc(Sc2ccc(C)cc2)c(N)c1	17	-35	-7	-1	-58	28	x
CCOc1ccc(C(=O)NC(=S)Nc2cccc(S(=O)(=O)NC3=NCCC3)c2)cc1	8	54*	23	0	-12	38	u
CSCCC(=O)Nc1nc(-c2ccccn2)cs1	4	-23	x	-1	-9	12	x
Cc1nc(N2CCc3ccccc3C2)[nH]c(=O)c1Cc1ccccc1	5	-3	-2	1	-4	5	x
CCSc1nc(-c2ccccc2)nc(C(Cl)Cl)n1	5	63*	24	0	-22	22	79*
COC(=O)c1c(NC(=O)c2ccc(S(=O)(=O)N(C)c3ccccc3)cc2)sc(Cc2ccc3c(c2)OCO3)c1C	x	x	x	x	1	x	x
COc1cc(C2c3cc4c(cc3CC3COC(=O)N32)OCO4)cc(OC)c1OC (stereo not given)	7	58*	x	-1	-31	4	91*
Cc1nc(-c2cccnc2)sc1-c1ccc(SCC(=O)Nc2ccc(Cl)cc2)nn1	x	x	x	x	-10	x	x
